# Test system: DRIVER-selected RNA biosensor (aptazyme) pool
# Assay: maximum fold change of ribozyme cleavage across biosensor pool versus no-compound control; higher = stronger biosensor response (ligand inhibits cleavage)
# Settings: 10 µM
# Description: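 CleaveSeq: a pool of resynthesized hammerhead-ribozyme RNA biosensors (sTRSV scaffold with randomized loops, 1,730 sequences) was T7-transcribed at 37 °C for 15-30 min with a single compound at 10 µM. Cleaved and uncleaved products were counted by NGS, and fold change of cleavage was computed against the DMSO-only condition. The value is the maximum fold change of cleavage over all biosensors in the pool. About 255 compounds were tested individually.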
row,SMILES,maximum fold change
1,O=Cc1cn(Cc2ccc(F)cc2Cl)c2ccccc12,3
2,Cc1ccc(CNC(=O)CN2CC(c3ccccc3)CC2=O)cc1 (centres undefined),3.05
3,CN1CCN(Cc2csc3c2CCCC3)CC1,3.66
4,O=C(Cn1cnc2sc3c(c2c1=O)CCCC3)NCCCC(=O)N1CCC2(CC1)OCCO2,2.67

# — the supplement of paper PMC9477273
